PfHsp40 yeast: restores yeast growth despite PfHsp40 toxicity; S. cerevisiae expressing PfHsp40, growth rescue, ATP luminescence; growth rescue, % at 12.5 µM; 340,000 compounds, 0.68% hits; in the data active = growth rescue above about 28%, passing the limit was not always enough;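 note: yeast W303a lacking pdr1 and pdr3 grown in galactose medium; growth measured after three days at 30 °C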
Mtb hypoxia rep: reduces hypoxia-regulated biosensor signal in M. tuberculosis; M. tuberculosis hypoxia-regulated fluorescent reporter, fluorescence; fluorescence inhibition, % (concentration not given with the values); 300,000 compounds, 0.1% hits; in the data active = fluorescence inhibition mostly above about 23%, no sharp cut-off; inactive = mostly below about 17%
CCHF vOTU inh: CCHFV vOTU protease inhibition; AID 651958; Pep-AMC fluorescence; inhibition, % at 11.5 µM; 370,000 compounds, 0.55% hits; in the data active = inhibition above about 30%
RecA intein inh: inhibitors of M. tuberculosis RecA intein splicing | cell-free RecA intein splicing, fluorescence | inhibition, % (no concentration beside the values) | 290,000 compounds, 0.75% hits | AID 2221; in the data active = inhibition above about 30%
Target sequence (P9WHJ3 whole entry, looked up): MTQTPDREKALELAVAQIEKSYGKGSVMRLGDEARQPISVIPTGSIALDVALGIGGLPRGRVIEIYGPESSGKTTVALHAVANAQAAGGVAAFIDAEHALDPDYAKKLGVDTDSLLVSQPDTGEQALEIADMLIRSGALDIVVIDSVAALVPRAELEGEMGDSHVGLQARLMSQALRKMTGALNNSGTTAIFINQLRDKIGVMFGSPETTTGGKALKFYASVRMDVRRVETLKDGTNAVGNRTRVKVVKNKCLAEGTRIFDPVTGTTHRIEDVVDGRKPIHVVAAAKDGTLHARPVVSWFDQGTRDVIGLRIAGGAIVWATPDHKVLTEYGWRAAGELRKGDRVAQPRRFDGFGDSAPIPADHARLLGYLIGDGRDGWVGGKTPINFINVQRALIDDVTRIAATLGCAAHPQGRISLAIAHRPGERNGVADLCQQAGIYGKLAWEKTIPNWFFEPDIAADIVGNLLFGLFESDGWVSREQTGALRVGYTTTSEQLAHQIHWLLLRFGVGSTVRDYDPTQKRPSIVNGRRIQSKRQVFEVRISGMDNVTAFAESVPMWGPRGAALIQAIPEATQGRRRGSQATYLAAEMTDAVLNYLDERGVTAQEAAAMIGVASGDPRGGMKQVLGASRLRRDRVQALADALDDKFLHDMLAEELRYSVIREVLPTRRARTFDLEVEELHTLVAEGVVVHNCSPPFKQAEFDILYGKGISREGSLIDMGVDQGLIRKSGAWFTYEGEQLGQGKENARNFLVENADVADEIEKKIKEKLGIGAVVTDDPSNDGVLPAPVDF
Mtb bLac sens: beta-lactam sensitization of Mtb H37Rv; M. tuberculosis H37Rv growth with meropenem, percent inhibition; inhibition, % at 25 µM; 330,000 compounds, 0.27% hits; AID 434955; call rule not given here;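 note: growth measured after seven days incubation then overnight dye step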
Hits are given with their value; n = inactive; x = no result given. Most compounds without a hit are left out; they make up all but 1.7% or so of the library.

SMILES	PfHsp40 yeast	Mtb hypoxia rep	CCHF vOTU inh	RecA intein inh	Mtb bLac sens
Cc1ccc(Cl)cc1NC(=O)CSc1sc2c(O)cc(=O)[nH]c2c1C#N	47	n	n	n	n
CC(NCCN(C)C)C1CCC2C3CCc4cc(O)ccc4C3CCC12C (stereo unspecified)	63	x	n	x	x
O=S(=O)(NCc1ccccc1)c1ccc(Cl)cc1	n	n	n	n	n
C[C@]12CCC(=O)C=C1C(O)CC1C2C(O)C[C@@]2(C)C1CC[C@]2(O)C(=O)CO (stereo partly specified)	x	n	x	x	x
C=C1C2C[C@]3(C1O)C1CC4[C@@]5(C)CCC(O)[C@@]4(C1N(CC)C5)C3CC2O (stereo partly specified)	x	n	x	x	x
COC(=O)C1=C(C)OC(N)=C(C#N)C1c1c(C)nn(C)c1C (stereo unspecified)	68.4	n	n	n	n
C[C@H]1COC(=O)[C@H](Cc2ccc(F)cc2)C/C=C\C[C@@H](CC(=O)N(CCO)Cc2ccccc2)C(=O)N1	55	x	n	x	n
O=C(NN=Cc1ccccc1C(F)(F)F)c1ccc2nc[nH]c2c1	x	n	x	x	x
CC1CCc2sc(-c3n[nH]c(=S)o3)cc2C1 (stereo unspecified)	330	n	n	n	n
O=C(NC(=S)NNC(=O)c1cnccn1)c1ccc(Cl)cc1	n	35.0	n	n	n
COC(=O)[C@]1(Cc2ccccc2)NC(c2ccc(-c3ccc(F)cc3)cc2)C2C(=O)N(C)C(=O)C21 (stereo partly specified)	x	n	x	x	x
Cc1ccc(N2C(=O)C(=Cc3ccco3)SC2=S)cc1	x	n	x	x	x
CCCNC(=O)c1ccc2c(=O)c(O)c(-c3ccc(OC)cc3)[nH]c2c1	185.3	n	x	n	n
O=C(/C=C/c1ccc(F)cc1)NCCCN1CCN(CCCNC(=O)/C=C/c2ccc(F)cc2)CC1	37	n	n	n	n
Cc1nc2c(=O)n(C)c(=O)n(C)c2nc1Cl	n	n	n	45	n
CCn1nccc1C(=O)Nc1cc(Cl)cc(Cl)c1	63	n	n	n	n
CCCSc1ccc([C@@H]2[C@@H]3C(=O)N(C)C(=O)[C@@H]3[C@]3(C(=O)OC)CCCN23)cc1OC	63	x	x	x	n
COc1ccc(/C=C(/C#N)C(=O)Nc2ccc(O)cc2)cc1C(=O)O	n	x	n	45.4	n
c1ccc(-c2nc(-c3ccncc3)no2)cc1	n	x	n	n	n
S=C1SCN(Cc2ccccc2)CN1Cc1ccccc1	n	n	n	n	x
O=C(NCc1cccnc1)C1CC=CC2CCN(Cc3ccc(Cl)c(Cl)c3)C(=O)C21 (stereo unspecified)	x	n	x	x	x
Cc1ccc(C2CC2C(=O)NNC(=S)Nc2cccc(Cl)c2)cc1 (stereo unspecified)	79	n	n	n	n
OCC[C@H]1C[C@H](O)[C@@H](O)[C@@]2(Cc3ccccc3CO2)O1	n	x	n	x	n
CC(C)NC(=S)NN=CC1=CCC2CC1C2(C)C (stereo unspecified)	x	n	x	x	x
C=C1C(=O)OC2CC(C)C3C=CC(=O)C3(C)C(O)C12 (stereo unspecified)	n	x	x	x	x
SMILES	PfHsp40 yeast	Mtb hypoxia rep	CCHF vOTU inh	RecA intein inh	Mtb bLac sens
C#CCNC(=O)C1=CC(c2ccc(Br)cc2)CC(OCCCCO)O1 (stereo unspecified)	x	n	x	x	x
F[B-](F)(F)c1cc2cc(Br)ccc2s1	186.2	x	x	x	x
O=C1C=C(c2cccc3c2sc2ccccc23)CC(c2ccc(F)cc2)C1 (stereo unspecified)	x	n	x	x	x
COc1ccc(C(O)P(=O)(Oc2ccccc2)Oc2ccccc2)cc1 (stereo unspecified)	n	n	n	n	n
C#CCOCCOCCOCCNc1nc(N2CCN(C(=O)C(Cc3ccc(O)cc3)n3cc(C(N)C(C)CC)nn3)CC2)nc(N2CCN(C(=O)C(C(C)CC)n3cc(C(N)CO)nn3)CC2)n1 (stereo unspecified)	x	n	x	x	x
Clc1cccc(Cl)c1Cn1nnc(N2CCCC2)n1	n	36	n	n	n
O=C(Cc1ccsc1)NNC(=O)c1ccccc1O	171	n	n	n	n
Cc1cc(C(=O)NN=Cc2cccc([N+](=O)[O-])c2)c2ccccc2n1	x	n	x	x	x
COc1ccccc1/C=N/Nc1cc(N(C)C)nc(N(C)C)n1	n	x	n	44	n
CCc1ccc(Nc2c([N+](=O)[O-])c(=O)oc3ccccc23)cc1	116	n	n	n	n
COc1ccc(N2C(=O)CSC23C(=O)N2c4c(cccc43)C(C)=CC2(C)C)cc1 (stereo unspecified)	n	n	n	33	n
COc1cccc(/C=N/Nc2nccnc2Cl)c1O	88	x	n	x	x
O=C(N/N=C1/CC2CCC1C2)c1cc2ccccc2cc1O (stereo unspecified)	33	x	n	n	n
CC(=O)Nc1nonc1NC(C)=O	n	n	n	n	n
O=P(Nc1cccnc1)(Oc1ccccc1Cl)Oc1ccccc1Cl	411	n	n	n	n
C=CCC[C@@H](Cc1ccc(F)cc1)C(=O)OC[C@H](Cc1c[nH]c2ccccc12)NC(=O)[C@@H](CC=C)CC(=O)NCCO	33	x	n	x	n
NC(=O)C[C@H](NC(=O)c1ccc(Cl)cc1)C(=O)OCc1ccccc1	n	27.8	n	x	n
CN1C(=O)C2(N=c3ccccc3=N2)c2ccccc21	55	x	x	n	n
CC(=NNC(=O)c1ccccc1)c1ccc(N2CCCCC2)cc1	x	n	x	x	x
C=C1C(=O)O[C@@H]2C[C@@H](C)[C@@H]3C=CC(=O)[C@@]3(C)[C@@H](OC(=O)CC(=O)O[C@H]3[C@@H]4C(=C)C(=O)O[C@@H]4C[C@@H](C)[C@@H]4C=CC(=O)[C@]43C)[C@H]12	n	x	n	33	n
C=C[C@]1(C)CC1C(NP(=O)(c1ccccc1)c1ccccc1)c1ccccc1 (stereo partly specified)	x	n	x	x	x
CCN(CC)S(=O)(=O)c1cc(NC(=O)Cn2ncc(Cl)c(Cl)c2=O)ccc1C	n	n	n	52	n
O=C(OCC(=O)c1ccccc1Br)c1ccccn1	n	x	n	n	n
CC(=O)NCCn1c(SCc2ccc(C)cc2C)nc2ccccc2c1=O	n	n	n	n	n
CC(=O)OC1C(Oc2c(O)c(C)c3c4c2C(C)CCC4C(C)CC3C=C(C)C)OCC(O)C1O (stereo unspecified)	x	n	x	x	x
CN1CCN(C(=O)C2=CC(c3ccccc3)CC(OCCCCO)O2)CC1 (stereo unspecified)	x	n	x	x	x
CCn1c(COc2ccc(Cl)cc2)nnc1SC1CCc2ccccc2C1=O (stereo unspecified)	n	n	n	62.4	n
